Source: PubChem BioAssay (Tox21)
Inconclusive results are not listed. Activity calls are given as the source filed them. Calls come from the whole dose curve; as a rule, active = well fitted curve in the direction sought with a large enough effect in the repeat runs; inconclusive = weak or mixed curves; inactive = no such curve, though single readings can be large; an effect the other way counts as inactive or inconclusive.

Legend:
[1] = qHTS RealTime-Glo MT Cell Viability Assay in HEK293 cells - 16 hour (AID 1224872); note: top concentration of the series differs between compounds; nearly all actives have a fitted effect of over 50% in size
Procedure, shortened: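 Tox21 10K qHTS, HEK293, 600 cells/well, RealTime-Glo reagent co-dispensed with cells; 5 h preincubation, compound by pintool, 37 C, luminescence at 0–40 h.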

[2] = qHTS RealTime-Glo MT Cell Viability Assay in HepG2 cells - 8 hour (AID 1224873); note: nearly all actives have a fitted effect of over 55% in size
Procedure, shortened: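 Real-time viability: cells seeded at 600 per well together with NanoLuc and cell-permeant prosubstrate, compounds added after 5 h incubation. Luminescence tracked at 0, 8, 16, 24, 32 and 40 h of exposure.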

[3] = qHTS RealTime-Glo MT Cell Viability Assay in HEK293 cells - 40 hour (AID 1224874); conditions: RealTime-Glo luminescence; max response: hits give low values; note: nearly all actives have a fitted effect of over 50% in size
Procedure, shortened: (§1)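 Luminescence, which tracks viable cell number through reduction of the prosubstrate to a NanoLuc substrate, was read over continuous 37 C culture. Cells (600/well) were premixed with reagent and rested 5 h before 23 nL of compound in DMSO was pinned.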

[4] = qHTS RealTime-Glo MT Cell Viability Assay in HEK293 cells - 0 hour (AID 1224880); note: top concentration of the series differs between compounds; nearly all actives have a fitted effect of over 45% in size
Procedure, shortened: as §1

[5] = A CellTox Green Cytotoxicity Assay to monitor cytotoxicity in HepG2 cells - 16 hour (AID 1224876); note: nearly all actives have a fitted effect of over 45% in size
Procedure, shortened: (§2)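 Real-time cytotoxicity: fluorescence of a cell-impermeant cyanine dye binding DNA of dead HepG2 cells, measured repeatedly (0–40 h) during compound exposure at 37 C. Cells seeded 600/well with reagent, dosed after 5 h.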

[6] = qHTS RealTime-Glo MT Cell Viability Assay in HepG2 cells - 32 hour (AID 1224877); note: nearly all actives have a fitted effect of over 55% in size
Procedure, shortened: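 Cells + NanoLuc/prosubstrate dispensed (600 cells/well) → 5 h at 37 C/5% CO2 → compounds in DMSO transferred → 40 h incubation at 37 C, luminescence read at 0, 8, 16, 24, 32, 40 h.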

[7] = A CellTox Green Cytotoxicity Assay to monitor cytotoxicity in HepG2 cells - 24 hour (AID 1224878); note: nearly all actives have a fitted effect of over 45% in size
Procedure, shortened: as §2

[8] = A CellTox Green Cytotoxicity Assay to monitor cytotoxicity in HEK293 cells - 32 hour (AID 1224881); note: nearly all actives have a fitted effect of over 40% in size
Procedure, shortened: (§3)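 Fluorescence from a DNA-binding dye excluded by viable cells was measured repeatedly in the same HEK293 wells (600 cells/well) during continuous compound exposure at 37 C. Each assay gives one read point: 0, 8, 16, 24, 32 or 40 h.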

[9] = A CellTox Green Cytotoxicity Assay to monitor cytotoxicity in HEK293 cells - 24 hour (AID 1224875); note: series mostly up to about 77 µM; nearly all actives have a fitted effect of over 45% in size
Procedure, shortened: as §3

[10] = A CellTox Green Cytotoxicity Assay to monitor cytotoxicity in HepG2 cells - 40 hour (AID 1224879); note: nearly all actives have a fitted effect of over 40% in size
Procedure, shortened: as §2
% is set by controls: 0 for no effect and ±100 for the full control effect.

c1ccc(CCc2ccccc2)cc1
inactive: Potency [1] | outcome [2] | max response [3] -4.4% | Potency [4]

CCCC(C)C(=O)OCC (stereo not drawn)
inactive: Potency [1] | outcome [2] | max response [3] -2.71% | outcome [5] | Potency [6] | outcome [7] | Potency [4] | outcome [8]

CC(=O)c1ccc2ccccc2c1
inactive: Potency [1] | outcome [2] | max response [3] 8.54% | Potency [6] | Potency [4] | outcome [8]

CCOC(=O)COC(=O)c1ccccc1C(=O)OCC
inactive: Potency [1] | outcome [2] | max response [3] 11% | outcome [5] | Potency [6] | Potency [4] | outcome [8]

Cc1cc(C)c(N=Nc2c(O)c(S(=O)(=O)O)cc3cc(S(=O)(=O)O)ccc23)cc1C
inactive: viability change, negative = cytotoxic [2] 5.41% [at 6.97 µM] | activity change [9] 16.7% [at 6.97 µM] | cytotoxicity increase [5] 0.0418% [at 6.97 µM] | activity change, negative = cytotoxic [6] -2.9% [at 6.97 µM] | cytotoxicity [7] -2.84% [at 6.97 µM] | cytotoxicity increase [10] -2.22% [at 6.97 µM] | cytotoxicity increase [8] 10.2% [at 6.97 µM]

O=S(=O)(O)c1cccc2c(S(=O)(=O)O)cccc12
inactive: outcome [2] | outcome [5] | Potency [6] | Potency [10] | Potency [4] | outcome [8]
